Screens deposited in PubChem by National Center for Advancing Translational Sciences (NCATS).
This is one part of a sample in which hits are shown more often than they occur.
KDM5B inhibitor: blocks human KDM5B histone demethylase activity; Q9UGL1; KDM5B demethylase, FDH-coupled NADH fluorescence (FDH is formaldehyde dehydrogenase); Potency, µM (highest dose often 57.7 µM), actives largely listed as inhibitors; 2.6% of 220,000 active; AID 1347165; active means well fitted inhibition curve with a large enough effect; further: 0% is about no effect; nearly all actives have a fitted effect of over 70% in size
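Inhibition is measured as reduced NADH fluorescence generation from FDH coupling to formaldehyde release. Truncated KDM5BΔAP at 200 nM final acts on H3K4me3 peptide (12.5 µM in substrate mix) in pH 7.5 HEPES buffer with Tween-20, 30 min, room temperature.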
Numbers without * were called inactive. Potency means the concentration at half of the fitted maximal effect.

What do the screens show for `COc1cccc([S+](=O)([O-])N2CCC3(C2)NC(=O)c2ccccc2O3)c1` (stereo not drawn)?
KDM5B inhibitor: inactive

Results for COCC(=O)NC[C@H]1CCN(Cc2cccc(Cl)c2)C[C@H]1N(C)C ?
KDM5B inhibitor: inactive

What do the screens show for `Cn1nc(-c2nncn2CC2CC2)c2c1CCN(C(=O)C1CC1)C2`?
KDM5B inhibitor: inactive

Results for CN1CCN(C)c2cc(-c3ccc(N4CCOCC4)cc3)ncc2C1 ?
KDM5B inhibitor: 39.8µM*

Results for CCCCN1C=C(OC(=O)c2ccc(OC)cc2)c2ccccc2S1(=O)=O ?
KDM5B inhibitor: inactive

Results for O=C(CSc1ncc(-c2ccc(Br)cc2)o1)N1CCCCC1 ?
KDM5B inhibitor: inactive

Results for Cc1noc(C)c1CN1CCNc2cc(Nc3cccnc3)ncc2C1 ?
KDM5B inhibitor: inactive

Results for O=C(NCc1c[nH]c2ncccc12)C1CCCC1 ?
KDM5B inhibitor: inactive

What do the screens show for `Cn1ncc(CN2CCc3nc(-c4ccc(F)cc4F)[nH]c3C2)c1C1CC1`?
KDM5B inhibitor: 25.1µM*

What do the screens show for `O=C(NC1CCN(c2cc(-c3cccs3)[nH]n2)C1)c1cccc(Br)c1` (stereo not drawn)?
KDM5B inhibitor: 7.94µM*

Results for CCOC(=O)C(C)Oc1ccc2c(=O)c(-c3ccc(Cl)cc3)c(C)oc2c1 (stereo not drawn) ?
KDM5B inhibitor: inactive

How did Cc1cc(C)c(CNC(=O)c2nc(Nc3ccccc3)cc3[nH]ccc23)c(=O)[nH]1 do in these assays?
KDM5B inhibitor: 15.8µM*

How did O=C(c1cc(F)ccc1F)N1CCCC(Cc2nncn2CC2CC2)C1 (stereo not drawn) do in these assays?
KDM5B inhibitor: inactive

How did COCCn1c(C)nnc1-c1cc(-c2ccc(OC)c(OC)c2)ccn1 do in these assays?
KDM5B inhibitor: 31.6µM*

Results for O=C(CSc1ccccc1)N1CCc2c([nH]c3ccccc23)C1c1ccc(F)cc1 (stereo not drawn) ?
KDM5B inhibitor: inactive

Results for CC(C)(C)c1nc(C(=O)NCc2ccc(F)cc2)n2ccncc12 ?
KDM5B inhibitor: 100µM*

What do the screens show for `N#CC1(C(=O)Nc2cccc(Br)c2)CCCC1`?
KDM5B inhibitor: inactive

How did CN(C)C(=O)CNC(=O)c1cc2occc2n1Cc1ccccc1 do in these assays?
KDM5B inhibitor: inactive

Results for Cc1c(C(=O)N2CCc3ccccc3C2)nnn1-c1ccc(Br)cc1 ?
KDM5B inhibitor: inactive

How did O=C(O)c1ccc(CN2CCOC[C@H]2c2ncc(-c3ccc(F)cc3)[nH]2)cc1 do in these assays?
KDM5B inhibitor: inactive

Results for Cc1noc(C)c1-c1cc2c(cc(C)n2CCN(C)C)c(-c2ccccc2O)n1 ?
KDM5B inhibitor: 31.6µM*

How did CN(C)c1ccc(NC(=O)CC2C=CCC2)cc1 (stereo not drawn) do in these assays?
KDM5B inhibitor: inactive

How did Cc1cccc(CNC(=O)c2cc3c(N(C)Cc4ccccc4)nc(C)cn3n2)c1 do in these assays?
KDM5B inhibitor: 25.1µM*

What do the screens show for `CC1(C(=O)NCC2CC2)CCc2cnc(NCc3ccccc3)nc21` (stereo not drawn)?
KDM5B inhibitor: 39.8µM*

How did O=C(NCCC1=CCCCC1)c1cccnc1N1CC2CC(C1)[C@H]1CCCC(=O)N1C2 (stereo partly drawn) do in these assays?
KDM5B inhibitor: 28.2µM*

Results for CC(C)c1ccc(CC(=O)N2CCCc3ncc(C(=O)NCc4ccccc4)cc32)cc1 ?
KDM5B inhibitor: inactive

How did N#Cc1c(SCC(=O)N2CCCC2)nc(N2CCCCC2)c2c1CCCC2 do in these assays?
KDM5B inhibitor: inactive

Results for CCC1=C(C(=O)OC)C(c2ccccc2Cl)N2C(CC(=O)NCC3CCCO3)=CSC2=N1 (stereo not drawn) ?
KDM5B inhibitor: inactive

Results for O=C(N[C@@H](Cn1cc(Cl)c(=O)[nH]c1=O)C(=O)O)C1CCC1 ?
KDM5B inhibitor: inactive

What do the screens show for `Cn1cnc2ccc(-c3cccc(O)c3)nc2c1=O`?
KDM5B inhibitor: inactive

How did COc1ccccc1OCC(=O)Nc1nn2cc(-c3ccccc3)nc2s1 do in these assays?
KDM5B inhibitor: inactive

What do the screens show for `CN(C)c1nc(-c2ccncc2)nc2c1CCN(C(=O)c1ccn[nH]1)C2`?
KDM5B inhibitor: inactive

What do the screens show for `COc1ccccc1C(=O)NCc1c[nH]c2ncccc12`?
KDM5B inhibitor: inactive

How did CNC(=O)CN(C)Cc1coc(-c2ccc(C)cc2)n1 do in these assays?
KDM5B inhibitor: inactive

How did CCn1cc(S(=O)(=O)NCC2Cn3cccc3C(=O)N2Cc2ccccc2)cn1 (stereo not drawn) do in these assays?
KDM5B inhibitor: inactive

How did CN(C)c1ccc(C(=O)OCc2ccc(C#N)cc2)cc1 do in these assays?
KDM5B inhibitor: inactive

Results for NCC(c1ccc(F)cc1)c1c[nH]c2ccccc12 (stereo not drawn) ?
KDM5B inhibitor: inactive

Results for C/C(=N/Nc1ccc(S(N)(=O)=O)cc1[N+](=O)[O-])c1ccc(C)cc1 ?
KDM5B inhibitor: inactive

What do the screens show for `O=C(CC1CC1)NC1CCCc2nc(-c3ccccc3)ncc21` (stereo not drawn)?
KDM5B inhibitor: inactive

What do the screens show for `Cc1cc(/C=C/C(=O)c2ccc(O)c(CCCl)c2)cc(C)c1OC(F)F`?
KDM5B inhibitor: inactive

Results for Cc1noc(-c2ccn3c(CNC(=O)c4ccccc4F)nnc3c2)n1 ?
KDM5B inhibitor: inactive

What do the screens show for `CN(c1ccccc1)c1ccc2nnc(-c3cc(C(=O)NCC4CCCO4)ccn3)n2n1` (stereo not drawn)?
KDM5B inhibitor: inactive

How did Cc1nc2ccc(Cl)cc2cc1C(=O)NC(C)c1ccccc1 (stereo not drawn) do in these assays?
KDM5B inhibitor: inactive

Results for Nc1ncccc1CNC(=O)[C@H]1CCC[C@H](O)C1 ?
KDM5B inhibitor: 25.1µM*

What do the screens show for `CCN(CC)c1nc2ccccc2nc1C(=O)Nc1cccc(OC)c1`?
KDM5B inhibitor: inactive

Results for CCOc1cccc(CNC(=O)c2cc3c(N4CCCC4)nc(C)cn3n2)c1 ?
KDM5B inhibitor: inactive

How did COc1ccc(-c2nc(CNC(=O)Nc3ccc(C)cc3)c(C)o2)cc1 do in these assays?
KDM5B inhibitor: inactive

How did CC(=O)N1CCNc2cc(Nc3cccc(N(C)C)c3)ncc2C1 do in these assays?
KDM5B inhibitor: inactive

Results for C=CCSc1nc2c(c(=O)n(C)c(=O)n2C)n1CC(=C)C ?
KDM5B inhibitor: inactive

Results for O=C(c1ccc(Cl)s1)N1CCC2(CC1)CN(c1ccncn1)CC2CO (stereo not drawn) ?
KDM5B inhibitor: inactive

Results for Cc1ccc(-c2noc(CN(C)C(=O)COc3ccc(Cl)cc3Cl)n2)cc1 ?
KDM5B inhibitor: inactive

How did O=C(Nc1ccc(C2(C(=O)N3CCN(c4ccccn4)CC3)CCCCC2)cc1)C1CC1 do in these assays?
KDM5B inhibitor: 28.2µM*

What do the screens show for `CSc1ccc(CN(C)CC(=O)NC(=O)NCc2ccccc2)cc1`?
KDM5B inhibitor: inactive

What do the screens show for `CC(C)NC(=O)C1(C)CN(Cc2ccccc2)Cc2ccc(N3CCOCC3)nc21` (stereo not drawn)?
KDM5B inhibitor: 28.2µM*

Results for Cc1cn2nc(C(=O)NCCc3ccc(S(N)(=O)=O)cc3)cc2c(N2CCCC2)n1 ?
KDM5B inhibitor: inactive

What do the screens show for `CCCC(=O)N1N=C(c2ccc(OC)cc2)CC1c1ccc2nccnc2c1` (stereo not drawn)?
KDM5B inhibitor: inactive
